# Bioassay records deposited in PubChem BioAssay by National Center for Advancing Translational Sciences (NCATS).
# Vif-A3G inh = blocks the Vif interaction with human APOBEC3G; Potency, µM (doses to about 46.1 µM), inactives show at the highest dose activity, negative = active, most hits filed as inhibitors; Q9HC16; AID 602310; HeLa A3G-eYFP + Vif (tagged APOBEC3G with the HIV-1 protein that degrades it), YFP fluorescence, overnight; actives 0.076% (n = 410,000); note: potency is the fitted concentration of half-maximal effect; % is set by controls: 0 for no effect and ±100 for the full control effect; nearly all actives have a fitted effect of over 60% in size
#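 HeLa cells stably expressing Vif and C-terminally eYFP-tagged A3G, seeded overnight at 37 deg C, then exposed to compound by pintool overnight at 37 deg C. Rise in yellow fluorescence (Ex 488/Em 500-530, Acumen) marks blocked Vif-driven A3G degradation.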
# pAkt inh = inhibitors of Akt phosphorylation. actives 0.32% (n = 360,000). activity change, % for hits at 50 µM. Neuro2A IGF-stimulated pAkt S473 HTRF, 20 min; stronger effect = lower value. AID 651550; in the data active = activity change below about -80%; inconclusive = mostly about -51% to -80%; note: % is set by controls: 0 for no effect and ±100 for the full control effect
#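 Neuro2A cells in DMEM with 0.5% FBS, overnight at 37 deg C, given compound at single 50 µM final, then IGF (6 nM final) for 20 min at 37 deg C. Lysed; phospho-Akt Ser473 by HTRF after 24 h, 665/615 ratio.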
# Vif-APOBEC3F blk = Vif-A3F binding inhibition | HeLa A3F-eYFP + Vif (tagged APOBEC3F with the HIV-1 protein that degrades it), YFP fluorescence increase | actives 0.2% (n = 390,000) | Potency, µM (series often up to 46.1 µM), for inactives: at the top dose activity, negative = active; note: potency is the fitted concentration of half-maximal effect; % of control where 0% means no effect; nearly all actives have a fitted effect of over 65% in size
#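 HeLa cells stably expressing Vif plus C-terminally eYFP-tagged A3F were seeded, incubated overnight at 37 deg C, dosed with compound, incubated overnight again at 37 deg C. Yellow fluorescence (Ex 488/Em 500-530) reported blocked Vif-mediated A3F-eYFP degradation.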
# 12-LOX inh = ALOX12 (human) lipoxygenase inhibition. P18054. Potency, µM (titrated, usually from 108 µM), inactives show at the top dose activity change, negative = inhibition, hits mostly inhibitors. purified 12hLO, xylenol orange hydroperoxide absorbance. actives 1.1% (n = 580,000). AID 1671190; note: potency is the fitted concentration of half-maximal effect; % is set by controls: 0 for no effect and ±100 for the full control effect
# Target sequence (P18054 whole entry, looked up): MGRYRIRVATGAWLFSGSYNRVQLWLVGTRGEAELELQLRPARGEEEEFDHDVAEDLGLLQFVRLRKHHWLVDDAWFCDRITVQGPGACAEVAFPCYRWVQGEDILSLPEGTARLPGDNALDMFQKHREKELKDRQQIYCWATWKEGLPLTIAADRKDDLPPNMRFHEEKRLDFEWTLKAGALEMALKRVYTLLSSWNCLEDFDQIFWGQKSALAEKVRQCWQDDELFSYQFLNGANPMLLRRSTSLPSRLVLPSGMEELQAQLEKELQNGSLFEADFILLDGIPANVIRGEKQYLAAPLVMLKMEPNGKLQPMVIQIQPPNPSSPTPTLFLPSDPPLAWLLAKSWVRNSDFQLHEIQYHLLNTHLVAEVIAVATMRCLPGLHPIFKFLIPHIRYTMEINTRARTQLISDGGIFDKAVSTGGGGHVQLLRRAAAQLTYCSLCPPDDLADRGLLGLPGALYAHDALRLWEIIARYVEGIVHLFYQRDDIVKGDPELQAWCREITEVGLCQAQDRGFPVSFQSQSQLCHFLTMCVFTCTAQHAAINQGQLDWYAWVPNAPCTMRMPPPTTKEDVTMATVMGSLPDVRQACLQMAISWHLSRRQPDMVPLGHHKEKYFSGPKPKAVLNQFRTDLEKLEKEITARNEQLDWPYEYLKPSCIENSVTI
#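 Purified human 12hLO at 150 nM in 25 mM Hepes, 0.01% Triton X-100, pH 7.0, preincubated 15 min at room temperature with compound. Reaction started with 40 uM arachidonic acid, 30 min at room temperature. Hydroperoxide measured by Fe-xylenol orange, 573/405 nm absorbance ratio.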
# PTAP TSG101 blk = blocks PTAP/TSG101 interaction to inhibit HIV-1 budding; Fluorescence polarization, FITC-PTAP peptide / Tsg101 binding; Potency, µM (doses to about 115 µM), inactives show top-dose activity change, negative = inhibition, hits mostly inhibitors; 340,000 tested, under 10 active; AID 493005; active = well fitted inhibition curve with a large enough effect in the main read-out, with a control signal flat, not every such curve was filed as active; inconclusive = small, poorly fitted or top-dose-only effect, or effect the other way, or a change in a side signal; inactive = no such curve, though single readings can be large or run the other way; note: potency is the fitted concentration of half-maximal effect; % of control where 0% means no effect
#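 Fluorescence anisotropy tracks displacement of a FITC-tagged PTAP peptide (50 nM) from the Tsg101 binding domain (10 uM), following a 20 min room-temperature incubation at pH 7.5.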
# S-ASM inh = inhibitors of human secretory acid sphingomyelinase; AID 504937; P17405; Potency, µM (series often up to 57.5 µM), for inactives: top-dose activity change, negative = inhibition, most hits filed as inhibitors; placental ASM, HMU-PC fluorogenic substrate, 60 min; actives 0.006% (n = 340,000); note: potency is the fitted concentration of half-maximal effect
#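 Human placenta-derived ASM preincubated with compound 10 min at room temperature, then reacted with 9 uM (final) fluorogenic HMU-PC substrate for 60 min at 37 C. Stop solution raises pH to 10; fluorescence read at Ex 386/Em 447 nm.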
# Active calls of the source: *; i = inactive; ? = inconclusive; . = not tested or not shown; ! = repeats disagree. A selection: hits, their analogues and other compounds. The true share with any hit is near 1.4%. Unless noted, calls come from the whole dose curve; as a rule, active = well fitted curve in the direction sought with a large enough effect; inconclusive = small, poorly fitted or top-dose-only effect, or another doubt; inactive = no such curve, though single readings can be large; an effect the other way counts as inactive or inconclusive.
SMILES,Vif-A3G inh,pAkt inh,Vif-APOBEC3F blk,12-LOX inh,PTAP TSG101 blk,S-ASM inh
CCN(CC)c1ccc(/C=C(\C#N)c2ccccn2)cc1,10µM*,i,?,.,6%,7%
COc1cccc2[nH]c(C(=O)N3CCC(c4nnc5ccccn45)CC3)cc12,.,.,.,13%,.,.
O=C(O)c1cc(-c2ccco2)nc2ccc(Br)cc12,0%,i,-2%,16µM*!,-15%,2%
O=C(O)C1CSC2(c3ccc(Br)cc3)CCC(=O)N12 (stereo unspecified),0%,i,?,19%,2%,3%
COc1ccc(Cn2c(-c3ccc(OC)cc3)n[nH]c2=S)cc1,-1%,i,1%,16µM*,3%,-20%
Cc1cccc(C(=O)N(Cc2nc(-c3ccc(Cl)cc3)no2)C(C)C)c1,4%,.,0%,-27%,.,.
COc1ccc2c(c1)O/C(=C\c1cccc(OS(C)(=O)=O)c1)C2=O,.,.,.,5%,.,.
COC(=O)c1cc(NS(=O)(=O)c2ccc(N3CCCCC3)c([N+](=O)[O-])c2)cc(C(=O)OC)c1,-3%,-98%*,5%,i,-1%,1%
O=C(NCc1cccc(Cl)c1)c1cnccn1,2%,-86%*,-3%,-17%,-7%,4%
COC(=O)c1cccc(NC(=O)c2cnn(C)c2)c1,-4%,i,3%,91%,0%,1%
COc1ccc2c(c1)C(NC(=O)c1cn(CCN)nn1)CC(C)(C)O2 (stereo unspecified),.,.,.,-35%,.,.
Cc1ccc(C(=O)NCCN(C)C)cc1C,2%,-107%*,1%,0%,-4%,1%
